Source: the supplement of paper PMC10849652
About 8,800 targets were measured; listed, in parts, are those with a hit and a random draw of the rest. About 0.5% of all pairs of compound and target were hits.

Key:
Test in all cases: log2 fold change, soluble protein after heating vs DMSO (PISA); higher = thermal stabilisation; K562 lysate, 10 uM; active = over 0.2 and 3.5 SD of the protein, either way, in both replicates (recomputed)
ibrutinib = compound: C=CC(=O)N1CCC[C@@H](n2nc(-c3ccc(Oc4ccccc4)cc3)c3c(N)ncnc32)C1 [ibrutinib]
How it was run: (§1)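 Dounce homogenisation of K562 pellets in PBS pH 7.4 with 1 mM MgCl2 produced a crude extract, used at 1 mg/mL protein. Exposure to 10 μM compound lasted 30 min, and aliquots were then heated for 3 min across 48°C-58°C, pooled and brought to 0.5% NP-40 at 4°C. The supernatant after 21,000xg for 90 min was quantified by TMTpro 16plex LC-MS/MS with channel sums equalised. Duplicate values are given as log-two fold change in thermal stability relative to solvent controls.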

[1] = compound: CC(=O)c1cnc2ccc(-c3cc(Cl)c(O)c(Cl)c3)nc2c1N[C@H]1CC[C@H](CN(C)C)CC1
How it was run: as §1

ralimetinib = compound: CC(C)(C)Cn1c(N)nc2ccc(-c3[nH]c(C(C)(C)C)nc3-c3ccc(F)cc3)nc21 [ralimetinib]
How it was run: as §1

[2] = compound: CC(C)(O)CC(=O)NCCn1ccc2ncnc(Nc3ccc(Oc4cccc(C(F)(F)F)c4)c(Cl)c3)c21
How it was run: as §1

[3] = compound: CC(C)C1=C2N=C(C=C(N2N=C1)NCC3=CC=CC=C3)NCCCCCCN
How it was run: as §1

[4] = compound: CC1=C(C(CC(=O)N1)C2=CC=C(C=C2)C(F)(F)F)C(=O)NC3=C(C=C4C(=C3)C=NN4)F
How it was run: as §1

[5] = compound: CC1=C(C2=C(C=C1)C(=O)C3=CC=CC=C3N2CCCN)C
How it was run: as §1

[6] = compound: CC1=C(C=C(C=C1)NC(=O)C2=CC(=CC=C2)C(C)(C)C#N)NC3=CC4=C(C=C3)N=CN(C4=O)C
How it was run: as §1

[7] = compound: CC1=C(C=C(C=C1)NC(=O)C2=CC(=CC=C2)N(C)C)NC(=O)C3=CC=C(C=C3)O
How it was run: as §1

[8] = compound: CC1=CC=C(C=C1)SC2=C3C=C(SC3=CN=C2)C(=O)N
How it was run: as §1

Measured: log2 fold change

SEC61G (UniProt P60059)
Sequence of UniProt P60059 (P60059 whole entry, looked up): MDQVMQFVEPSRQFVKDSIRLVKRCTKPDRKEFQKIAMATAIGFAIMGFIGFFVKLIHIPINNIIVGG
inactive: ibrutinib 0.037 | [1] 0 | ralimetinib -0.019 | [2] -0.229 | [3] -0.052 | [4] -0.081 | [5] -0.053 | [6] 0.071 | [7] 0.004 | [8] 0.052

SASS6 (UniProt Q6UVJ0)
inactive: ibrutinib -0.006 | [1] 0.023 | ralimetinib -0.006 | [2] -0.056 | [3] -0.017 | [4] 0.024 | [5] 0.007 | [6] 0.015 | [7] 0.001 | [8] -0.021

RFC5 (UniProt P40937)
inactive: ibrutinib -0.038 | [1] -0.001 | ralimetinib 0.046 | [2] 0.02 | [3] 0.012 | [4] -0.002 | [5] -0.009 | [6] 0.014 | [7] 0.025 | [8] 0.018

RBM4 (UniProt Q9BWF3)
inactive: ibrutinib 0.006 | [1] 0.021 | ralimetinib 0.008 | [2] -0.014 | [3] 0.023 | [4] 0.028 | [5] 0.005 | [6] -0.154 | [7] 0.025 | [8] -0.004

RNF213, A0A0A0MTC1
inactive: ibrutinib 0.015 | [1] 0.006 | ralimetinib -0.001 | [2] -0.014 | [3] 0.007 | [4] 0.014 | [5] 0.008 | [6] 0.014 | [7] 0.042 | [8] 0.022

SEH1L isoform 1 (UniProt Q96EE3)
inactive: ibrutinib 0.013 | [1] -0.024 | ralimetinib -0.011 | [2] -0.008 | [3] 0.005 | [4] -0.021 | [5] -0.014 | [6] 0.015 | [7] 0.017 | [8] -0.014

RNF113A (UniProt O15541)
inactive: ibrutinib 0.009 | [1] -0.003 | ralimetinib 0.005 | [2] -0.049 | [3] 0.111 | [4] 0.015 | [5] -0.038 | [6] 0.024 | [7] 0.017 | [8] -0.03

SCAF1 (UniProt Q9H7N4)
inactive: ibrutinib 0.219 | [1] -0.054 | ralimetinib -0.025 | [2] 0.171 | [3] 0.042 | [4] 0.065 | [5] -0.06 | [6] 0.056 | [7] 0.056 | [8] 0.002

RAF1 isoform 2 (UniProt P04049)
inactive: ibrutinib -0.046 | [1] 0.047 | ralimetinib 0.054 | [2] 0.004 | [3] 0.065 | [4] 0.092 | [5] -0.055 | [7] 0 | [8] 0.027
active: [6] 0.359

RAPGEF2, A0A2R8YGD3
inactive: ibrutinib -0.059 | [1] 0.007 | ralimetinib 0.008 | [2] -0.037 | [3] 0.008 | [4] 0.054 | [5] -0.07 | [6] 0.025 | [7] -0.025 | [8] 0.023

RAP1GAP isoform 4 (UniProt P47736)
inactive: ibrutinib -0.024 | [1] 0.018 | ralimetinib 0.068 | [2] -0.037 | [3] 0.051 | [4] 0.003 | [5] -0.008 | [6] 0.056 | [7] -0.009 | [8] -0.012

SEC16A isoform 5 (UniProt O15027)
Sequence of UniProt O15027 (O15027 whole entry, looked up): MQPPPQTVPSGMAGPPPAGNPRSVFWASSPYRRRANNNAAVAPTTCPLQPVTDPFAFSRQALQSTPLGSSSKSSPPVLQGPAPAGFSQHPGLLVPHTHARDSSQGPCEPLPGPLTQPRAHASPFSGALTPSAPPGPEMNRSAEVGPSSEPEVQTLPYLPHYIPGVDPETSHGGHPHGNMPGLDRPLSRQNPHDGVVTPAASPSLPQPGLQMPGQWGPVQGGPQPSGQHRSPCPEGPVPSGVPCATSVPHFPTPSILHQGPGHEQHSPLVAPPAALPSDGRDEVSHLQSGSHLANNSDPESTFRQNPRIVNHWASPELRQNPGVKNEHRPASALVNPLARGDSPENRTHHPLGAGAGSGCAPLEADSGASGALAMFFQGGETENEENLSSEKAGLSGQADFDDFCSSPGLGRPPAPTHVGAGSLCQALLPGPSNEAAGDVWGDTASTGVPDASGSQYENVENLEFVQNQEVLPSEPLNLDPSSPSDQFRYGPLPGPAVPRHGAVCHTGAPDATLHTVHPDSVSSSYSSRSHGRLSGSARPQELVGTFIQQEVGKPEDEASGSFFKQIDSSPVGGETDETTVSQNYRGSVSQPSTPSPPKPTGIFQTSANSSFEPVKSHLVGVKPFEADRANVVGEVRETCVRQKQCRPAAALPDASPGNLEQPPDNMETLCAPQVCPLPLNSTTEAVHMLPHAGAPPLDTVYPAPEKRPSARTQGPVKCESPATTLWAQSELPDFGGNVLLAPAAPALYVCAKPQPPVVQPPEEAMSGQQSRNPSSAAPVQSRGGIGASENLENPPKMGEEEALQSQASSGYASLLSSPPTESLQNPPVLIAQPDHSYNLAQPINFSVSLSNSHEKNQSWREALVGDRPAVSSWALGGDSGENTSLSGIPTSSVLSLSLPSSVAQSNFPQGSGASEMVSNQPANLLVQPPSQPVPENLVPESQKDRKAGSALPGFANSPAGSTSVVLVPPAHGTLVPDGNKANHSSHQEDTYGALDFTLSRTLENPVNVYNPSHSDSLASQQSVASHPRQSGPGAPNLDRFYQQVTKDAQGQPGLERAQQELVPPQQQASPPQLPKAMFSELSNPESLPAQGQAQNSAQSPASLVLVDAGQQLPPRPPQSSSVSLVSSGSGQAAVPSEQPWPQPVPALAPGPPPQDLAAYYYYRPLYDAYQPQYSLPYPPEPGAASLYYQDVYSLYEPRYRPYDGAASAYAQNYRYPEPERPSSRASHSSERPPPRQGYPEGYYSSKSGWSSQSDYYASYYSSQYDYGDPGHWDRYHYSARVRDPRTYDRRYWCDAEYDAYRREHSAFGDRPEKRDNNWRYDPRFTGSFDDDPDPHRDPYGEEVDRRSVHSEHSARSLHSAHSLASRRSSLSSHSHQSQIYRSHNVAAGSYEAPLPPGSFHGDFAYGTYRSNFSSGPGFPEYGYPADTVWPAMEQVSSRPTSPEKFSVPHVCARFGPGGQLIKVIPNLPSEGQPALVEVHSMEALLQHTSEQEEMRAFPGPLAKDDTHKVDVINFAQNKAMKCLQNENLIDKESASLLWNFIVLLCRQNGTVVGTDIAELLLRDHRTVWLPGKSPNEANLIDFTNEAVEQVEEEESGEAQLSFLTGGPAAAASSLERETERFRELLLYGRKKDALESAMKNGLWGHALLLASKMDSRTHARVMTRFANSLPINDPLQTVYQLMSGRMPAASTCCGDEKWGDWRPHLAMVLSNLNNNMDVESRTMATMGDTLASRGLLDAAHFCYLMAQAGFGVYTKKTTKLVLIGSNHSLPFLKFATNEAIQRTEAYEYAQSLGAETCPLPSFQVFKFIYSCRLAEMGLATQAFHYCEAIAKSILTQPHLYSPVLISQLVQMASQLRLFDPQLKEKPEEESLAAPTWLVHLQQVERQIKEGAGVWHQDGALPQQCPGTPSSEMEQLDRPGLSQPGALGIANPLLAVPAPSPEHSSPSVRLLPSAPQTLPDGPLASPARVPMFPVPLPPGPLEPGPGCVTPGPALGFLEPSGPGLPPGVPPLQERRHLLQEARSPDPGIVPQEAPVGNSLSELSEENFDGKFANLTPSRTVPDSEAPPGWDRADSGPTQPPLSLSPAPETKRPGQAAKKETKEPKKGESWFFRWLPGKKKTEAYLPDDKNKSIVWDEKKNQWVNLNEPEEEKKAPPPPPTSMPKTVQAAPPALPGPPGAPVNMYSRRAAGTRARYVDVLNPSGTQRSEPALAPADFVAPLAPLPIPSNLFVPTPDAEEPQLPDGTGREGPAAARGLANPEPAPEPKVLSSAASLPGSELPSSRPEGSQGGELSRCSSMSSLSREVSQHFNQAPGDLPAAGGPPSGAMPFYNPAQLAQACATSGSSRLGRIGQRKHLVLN
inactive: ibrutinib 0.035 | [1] -0.021 | ralimetinib -0.013 | [2] 0.015 | [3] 0.01 | [4] 0.019 | [5] 0.004 | [6] -0.121 | [7] 0.011 | [8] -0.031

SERPINI1 (UniProt Q99574)
inactive: ibrutinib 0.063 | [1] 0.075 | ralimetinib 0.001 | [2] 0.024 | [3] 0.005 | [4] 0.056 | [5] 0.004 | [6] -0.024 | [7] -0.028 | [8] -0.054

RPL27 (UniProt P61353)
inactive: ibrutinib 0.037 | [1] -0.014 | ralimetinib -0.025 | [2] -0.018 | [3] -0.01 | [4] -0.067 | [5] -0.051 | [6] 0 | [7] -0.01 | [8] 0.014

RFC3 (UniProt P40938)
inactive: ibrutinib 0.024 | [1] 0.131 | ralimetinib 0.03 | [2] -0.012 | [3] -0.04 | [4] 0.004 | [5] -0.034 | [6] 0.002 | [7] 0.042 | [8] -0.008

RPTOR (UniProt Q8N122)
inactive: ibrutinib -0.042 | [1] 0.008 | ralimetinib -0.001 | [2] -0.045 | [3] -0.012 | [4] 0.005 | [5] -0.039 | [6] 0.005 | [7] 0.038 | [8] 0.01

RPS4X (UniProt P62701)
inactive: ibrutinib 0 | [1] -0.003 | ralimetinib 0.009 | [2] -0.021 | [3] 0.022 | [4] -0.026 | [5] -0.116 | [6] -0.008 | [7] -0.001 | [8] 0.034

SESN2 (UniProt P58004)
inactive: ibrutinib -0.001 | [1] -0.038 | ralimetinib 0.018 | [2] 0.007 | [3] 0.019 | [4] -0.051 | [5] -0.064 | [6] 0.008 | [7] 0.078 | [8] 0.205

RCAN1 (UniProt P53805)
Sequence of UniProt P53805 (P53805 whole entry, looked up): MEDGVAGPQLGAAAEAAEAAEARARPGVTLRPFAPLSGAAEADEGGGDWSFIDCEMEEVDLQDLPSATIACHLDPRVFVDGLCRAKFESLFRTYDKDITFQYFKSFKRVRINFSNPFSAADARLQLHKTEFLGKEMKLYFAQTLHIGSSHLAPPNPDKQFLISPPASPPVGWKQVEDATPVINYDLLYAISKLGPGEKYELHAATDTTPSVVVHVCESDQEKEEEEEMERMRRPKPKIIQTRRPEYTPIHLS
inactive: ibrutinib -0.019 | [1] 0.003 | ralimetinib -0.004 | [2] 0.012 | [3] 0.002 | [4] 0.026 | [5] -0.027 | [6] 0.085 | [7] -0.02 | [8] 0.02

RALGAPA1 isoform 6 (UniProt Q6GYQ0)
Sequence of UniProt Q6GYQ0 (Q6GYQ0 whole entry, looked up): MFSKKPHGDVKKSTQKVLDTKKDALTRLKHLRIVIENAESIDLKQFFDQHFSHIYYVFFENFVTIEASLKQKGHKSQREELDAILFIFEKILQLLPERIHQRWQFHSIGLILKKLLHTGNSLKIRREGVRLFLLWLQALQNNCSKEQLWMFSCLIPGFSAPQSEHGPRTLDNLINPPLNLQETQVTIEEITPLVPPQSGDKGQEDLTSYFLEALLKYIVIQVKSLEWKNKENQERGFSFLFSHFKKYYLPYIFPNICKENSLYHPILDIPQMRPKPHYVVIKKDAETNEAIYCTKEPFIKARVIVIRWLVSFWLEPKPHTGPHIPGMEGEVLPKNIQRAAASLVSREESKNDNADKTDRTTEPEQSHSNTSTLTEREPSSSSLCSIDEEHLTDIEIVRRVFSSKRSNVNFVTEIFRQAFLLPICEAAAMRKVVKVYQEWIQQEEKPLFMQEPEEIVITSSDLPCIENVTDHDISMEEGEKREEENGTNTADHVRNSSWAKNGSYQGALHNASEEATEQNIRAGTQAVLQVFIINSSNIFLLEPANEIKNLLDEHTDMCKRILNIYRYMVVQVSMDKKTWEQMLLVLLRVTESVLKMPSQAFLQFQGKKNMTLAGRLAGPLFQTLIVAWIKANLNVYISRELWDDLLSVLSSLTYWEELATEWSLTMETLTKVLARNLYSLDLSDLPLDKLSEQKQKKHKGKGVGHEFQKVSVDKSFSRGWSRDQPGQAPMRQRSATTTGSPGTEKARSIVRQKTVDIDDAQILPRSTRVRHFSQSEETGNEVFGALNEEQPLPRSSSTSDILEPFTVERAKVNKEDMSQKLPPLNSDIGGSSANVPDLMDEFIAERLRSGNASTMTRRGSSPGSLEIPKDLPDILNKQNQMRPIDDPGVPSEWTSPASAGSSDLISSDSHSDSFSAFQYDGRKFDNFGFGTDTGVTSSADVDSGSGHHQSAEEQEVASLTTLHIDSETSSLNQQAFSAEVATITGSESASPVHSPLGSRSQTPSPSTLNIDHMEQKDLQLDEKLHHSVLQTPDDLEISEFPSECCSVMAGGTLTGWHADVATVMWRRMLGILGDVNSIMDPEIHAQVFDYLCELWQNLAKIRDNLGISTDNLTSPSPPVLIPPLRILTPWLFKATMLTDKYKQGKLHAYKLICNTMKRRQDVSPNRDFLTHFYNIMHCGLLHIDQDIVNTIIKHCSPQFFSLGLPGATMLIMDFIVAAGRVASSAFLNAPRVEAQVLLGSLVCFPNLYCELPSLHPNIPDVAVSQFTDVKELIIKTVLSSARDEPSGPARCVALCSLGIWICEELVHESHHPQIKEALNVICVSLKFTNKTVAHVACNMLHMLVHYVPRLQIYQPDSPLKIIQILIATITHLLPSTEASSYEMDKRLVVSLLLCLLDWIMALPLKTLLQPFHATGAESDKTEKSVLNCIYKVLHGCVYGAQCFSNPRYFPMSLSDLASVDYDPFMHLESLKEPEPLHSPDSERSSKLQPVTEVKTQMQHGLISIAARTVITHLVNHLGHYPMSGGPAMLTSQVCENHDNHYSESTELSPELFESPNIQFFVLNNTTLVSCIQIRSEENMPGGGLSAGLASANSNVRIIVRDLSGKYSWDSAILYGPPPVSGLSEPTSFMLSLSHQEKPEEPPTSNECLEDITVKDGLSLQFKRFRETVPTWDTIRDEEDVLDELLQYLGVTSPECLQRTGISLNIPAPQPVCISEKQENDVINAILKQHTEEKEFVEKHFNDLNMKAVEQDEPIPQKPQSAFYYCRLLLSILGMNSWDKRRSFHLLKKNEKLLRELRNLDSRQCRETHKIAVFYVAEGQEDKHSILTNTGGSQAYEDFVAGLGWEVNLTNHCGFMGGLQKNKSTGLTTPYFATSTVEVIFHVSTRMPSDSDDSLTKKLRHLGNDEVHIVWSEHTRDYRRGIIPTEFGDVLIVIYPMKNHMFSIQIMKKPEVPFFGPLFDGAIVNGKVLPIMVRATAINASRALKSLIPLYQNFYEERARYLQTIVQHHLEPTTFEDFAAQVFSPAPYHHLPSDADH
inactive: ibrutinib 0.047 | [1] -0.06 | ralimetinib 0.01 | [2] 0.002 | [3] -0.01 | [4] -0.039 | [5] 0.02 | [6] -0.007 | [7] 0.038 | [8] -0.081

SAMHD1 (UniProt Q9Y3Z3)
inactive: ibrutinib -0.009 | [1] -0.022 | ralimetinib 0.056 | [2] -0.004 | [3] -0.002 | [4] 0.003 | [5] -0.017 | [6] 0.006 | [7] 0.067 | [8] -0.003

ROCK1 (UniProt Q13464)
inactive: ibrutinib -0.002 | [1] -0.027 | ralimetinib -0.005 | [2] -0.021 | [3] -0.003 | [4] 0.096 | [5] -0.041 | [6] 0.006 | [7] 0.024 | [8] 0.002

SEC13 isoform 3 (UniProt P55735)
Sequence of UniProt P55735 (P55735 whole entry, looked up): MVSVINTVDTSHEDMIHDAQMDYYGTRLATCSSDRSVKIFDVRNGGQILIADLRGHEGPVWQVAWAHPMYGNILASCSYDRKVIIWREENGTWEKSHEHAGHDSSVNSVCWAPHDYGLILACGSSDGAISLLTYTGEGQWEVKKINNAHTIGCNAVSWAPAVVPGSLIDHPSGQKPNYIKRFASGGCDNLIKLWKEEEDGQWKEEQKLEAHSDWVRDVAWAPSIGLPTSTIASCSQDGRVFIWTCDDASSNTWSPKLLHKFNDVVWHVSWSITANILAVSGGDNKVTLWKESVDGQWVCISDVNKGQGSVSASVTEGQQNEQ
inactive: ibrutinib -0.084 | [1] -0.025 | ralimetinib 0.024 | [2] -0.01 | [3] -0.015 | [4] -0.005 | [5] 0.034 | [6] -0.032 | [7] 0.031 | [8] -0.014

RASA2 (UniProt Q15283)
inactive: ibrutinib 0.034 | [1] -0.011 | ralimetinib 0.006 | [2] -0.038 | [3] 0.014 | [4] 0.023 | [5] 0.004 | [6] 0.033 | [7] 0.019 | [8] -0.013

RBBP8 isoform 2 (UniProt Q99708)
inactive: ibrutinib -0.204 | [1] 0.005 | ralimetinib -0.086 | [2] 0.011 | [3] -0.006 | [4] 0.003 | [5] -0.018 | [6] -0.066 | [7] -0.006 | [8] -0.143

RAB3IL1 (UniProt E9PK89)
inactive: ibrutinib 0.066 | [1] 0.045 | ralimetinib -0.028 | [2] -0.08 | [3] -0.069 | [4] 0.052 | [5] 0.071 | [6] 0.025 | [7] 0.135 | [8] -0.031

RBM8A (UniProt Q9Y5S9)
inactive: ibrutinib -0.001 | [1] -0.016 | ralimetinib -0.011 | [2] 0.057 | [3] -0.038 | [4] -0.004 | [5] 0.066 | [6] -0.101 | [7] 0.035 | [8] 0.027
